Laboratory results taken from the supplement of paper PMC11732987, “Enantioselective OTUD7B fragment discovery through chemoproteomics screening and high-throughput optimisation” (Communications Chemistry, 2025).
Values without a mark were called inactive.

target: USP14 (UniProt P54578); experiment: log2 ratio of Biotin-Ahx-Ub-VS probe labelling (fragment/DMSO); higher = less target engagement (more negative = stronger competition), active = hit call of the paper (q ≤ 0.05, log2 ratio ≤ -1); conditions: compound concentration: 200 uM; treatment time: 3 h
Description: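 Competitive ABPP in HEK293T cell lysate. Lysates were treated with each chloroacetamide fragment at 200 µM for 3 h, then with Biotin-Ahx-Ub-VS (0.5 µM, 1 h), NeutrAvidin-enriched and analysed by diaPASEF LC-MS/MS. Protein LFQ was median-normalised; average log2 ratio is fragment/DMSO from an unpaired t-test (n=3 treated, n=44 DMSO). Hits: q ≤ 0.05, log2 ratio ≤ -1, unique peptides ≥ 2.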

Sequence of USP14 (P54578 whole entry, the tested form may be a part): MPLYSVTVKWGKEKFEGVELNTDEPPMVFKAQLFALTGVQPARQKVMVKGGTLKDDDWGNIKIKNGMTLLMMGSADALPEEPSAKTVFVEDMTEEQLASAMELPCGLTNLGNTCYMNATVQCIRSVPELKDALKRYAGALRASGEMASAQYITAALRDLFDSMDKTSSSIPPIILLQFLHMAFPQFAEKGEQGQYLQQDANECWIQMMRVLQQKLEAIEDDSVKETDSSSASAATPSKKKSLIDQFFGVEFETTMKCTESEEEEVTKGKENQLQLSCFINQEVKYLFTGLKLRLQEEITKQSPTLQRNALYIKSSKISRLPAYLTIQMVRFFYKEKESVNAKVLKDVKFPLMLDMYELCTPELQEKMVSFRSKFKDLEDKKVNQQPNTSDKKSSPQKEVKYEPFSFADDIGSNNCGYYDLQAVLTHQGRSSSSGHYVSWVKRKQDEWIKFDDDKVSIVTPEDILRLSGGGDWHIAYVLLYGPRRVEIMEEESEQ

Compound	log2 ratio of Biotin-Ahx-Ub-VS probe labelling
Cc1ccccc1OCC(=O)N1CCN(C(=O)CCl)CC1	-0.131
Cl.O=C(CCl)NCc1ccnc(Oc2ccccc2F)c1	-0.153
CC(C)n1nccc1NC(=O)CCl	-0.146
CS(=O)(=O)c1ccc(CNC(=O)CCl)cc1	-0.204
O=C(CCl)N1CCC(S(=O)(=O)c2ccc(F)cc2)CC1	-0.0146
O=C(CCl)N1CCc2nc[nH]c2C1c1ccc(Cl)cc1 (stereo not given)	-0.69
Cc1nc(CN2CCN(C(=O)CCl)CC2)cs1	-0.431
CCc1c[nH]c(CNC(=O)CCl)n1.Cl	-0.5
CN(C)C(=O)c1ccc(NC(=O)CCl)cc1	-0.162
O=C(CCl)N1CCOC2(CCC2)CC1	-0.247
O=C(CCl)N1CCN(C(=O)Nc2ccccc2)CC1	0.127
Cl.O=C(CCl)N[C@H]1C[C@@H](n2cccn2)C1	-0.208
O=C(CCl)N[C@H]1CC[C@@H](CO)CC1	-0.814
O=C(CCl)Nc1ccc(F)cc1F	-0.106
O=C(CCl)NCc1noc(C2CC2)n1	-0.284
Cc1n[nH]c(=O)c2c(NC(=O)CCl)oc(C)c12	0.0281
O=C(CCl)N1CC2(CCOCC2)C1	-0.191
NC(=O)C(Cc1ccccc1)NC(=O)CCl (stereo not given)	-0.156
Cl.O=C(CCl)N1CCN(Cc2ccccc2)CC1	-0.745
O=C(CCl)N1CCOC(CCc2ccccc2)C1 (stereo not given)	-0.562

Compound	log2 ratio of Biotin-Ahx-Ub-VS probe labelling
O=C(CCl)Nc1ccc(N2CCCC2=O)cc1	-0.139
Cc1n[nH]c2c1CN(C(=O)CCl)CC2	-0.903
Cc1conc1C1CN(C(=O)CCl)C1	-1.12 (active)
O=C(CCl)N1CCC(C(=O)N2CCCC2)CC1	-0.0629
CC1CCc2onc(CNC(=O)CCl)c2C1 (stereo not given)	0.328
O=C(CCl)N1CCN2C(=O)CCC2C1 (stereo not given)	0.0904
Cl.O=C(CCl)NCCN1CCc2ccccc21	-0.483
Cc1ncsc1CCNC(=O)CCl	0.518
O=C(CCl)N1CC=C(c2c[nH]c3ccccc23)CC1	-0.573
N#Cc1ccc(CNC(=O)CCl)cc1	-0.177
O=C(CCl)Nc1cc2c(cc1Cl)OCCCO2	0.135
N#Cc1ccccc1N1CCN(C(=O)CCl)CC1	-0.673
O=C(CCl)Nc1cccc(NC(=O)c2ccccc2)c1	0.235
O=C(CCl)Nc1cc(Cl)ccc1-n1cncn1	-1.09 (active)
O=C(CCl)Nc1cccc2ncccc12	0.338
CN1c2ccccc2C(NC(=O)CCl)CS1(=O)=O (stereo not given)	-0.335
CN(CCC(O)c1ccc(Br)cc1)C(=O)CCl (stereo not given)	-0.442
Cc1ccccc1CN(C)C(=O)CCl	-0.81
Cl.Cn1nc2c(c1CNC(=O)CCl)CCCC2	-0.00316
COc1cc(Cl)c(C)cc1NC(=O)CCl	-0.458
